Shown are actives, neighbours in structure and some others; about 0.93% of the full set was active somewhere.
BAP1 block – inhibitors of human BAP1 deubiquitinase; AID 436; calls only at 20 µM; recombinant BAP1, Ub-AMC hydrolysis fluorescence kinetic; stronger effect = lower value; 72,000 tested, 0.48% active; Q92560;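 active means activity remaining at or below 50% of control, provided the compound also passes the data quality filters; inactive means the rest, including low values that fail the filters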
Target sequence (Q92560 whole entry, looked up): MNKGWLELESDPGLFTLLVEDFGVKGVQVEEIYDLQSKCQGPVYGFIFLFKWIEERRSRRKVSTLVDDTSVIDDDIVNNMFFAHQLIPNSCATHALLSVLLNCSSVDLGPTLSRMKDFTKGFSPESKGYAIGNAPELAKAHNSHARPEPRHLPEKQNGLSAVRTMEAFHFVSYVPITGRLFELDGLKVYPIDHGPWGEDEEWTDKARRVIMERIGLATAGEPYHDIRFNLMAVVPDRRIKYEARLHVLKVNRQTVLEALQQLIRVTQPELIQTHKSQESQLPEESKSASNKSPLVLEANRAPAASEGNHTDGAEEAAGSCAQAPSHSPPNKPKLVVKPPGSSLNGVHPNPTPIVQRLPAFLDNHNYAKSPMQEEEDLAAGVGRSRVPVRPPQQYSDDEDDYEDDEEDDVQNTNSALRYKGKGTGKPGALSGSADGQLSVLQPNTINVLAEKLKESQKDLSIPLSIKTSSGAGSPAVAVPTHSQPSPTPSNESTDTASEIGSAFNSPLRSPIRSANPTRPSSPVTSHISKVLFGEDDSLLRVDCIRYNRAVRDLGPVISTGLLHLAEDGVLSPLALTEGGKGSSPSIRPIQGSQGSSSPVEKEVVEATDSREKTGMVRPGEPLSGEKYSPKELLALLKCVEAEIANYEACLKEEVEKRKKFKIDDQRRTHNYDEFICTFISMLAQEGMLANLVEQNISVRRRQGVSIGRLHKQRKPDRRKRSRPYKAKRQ
WNV NS2B-NS3 inh – WNV NS2B-NS3 proteinase inhibition; P06935; WNV NS2B-NS3 protease, fluorogenic substrate Ex360/Em465; stronger effect = lower value; z-score (no concentration beside the values); 65,000 tested, 0.18% active; in the data active means z-score below about -3
Cdc25B inh – human M-phase inducer phosphatase 2 inhibition; recombinant Cdc25B, OMFP fluorescence Ex485/Em525; inhibition, %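 (compounds tested at 10 µM final in the well)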; 65,000 tested, 0.1% active; AID 368; in the data active means inhibition above about 50%
MMP-13 inhibitor – inhibitors of human MMP13; P45452; MMP-13 fTHP FRET cleavage, Mca fluorescence; inhibition, % at 4 µM; 65,000 tested, 0.07% active;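 active means inhibition above the mean of compound-free control plate wells plus 3 SD, cut at about 14% in these data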
MKP-1 inh – inhibitors of human MKP-1 phosphatase; recombinant MKP-1, OMFP hydrolysis fluorescence; inhibition, %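 (compounds tested at a single concentration somewhere between 10 and 100 µM)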; 65,000 tested, 0.15% active; AID 374;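 active means inhibition above about 50%, limit read from the data; inconclusive means inhibition over screen mean plus 3 SD, below that limit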
BAP1 inh confirm – BAP1 (human) enzyme inhibition, confirmed | AID 753 | 310 tested, 8% active | shares compounds with BAP1 block | purified BAP1, Ub-ethyl ester hydrolysis, HPLC; stronger effect = lower value | % of control activity, % at 20 µM;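 active means percent of control activity at or below 60%; inconclusive means HPLC trace unusable from injection failure or solvent front hiding peaks; inactive means the rest, plus ubiquitin peak ratio over a set limit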
Each line names hits and unclear results; the compound was inactive in the other large screens (follow-up assays come after a bar, where shown).

CCOC(=O)c1snc2c(=O)[nH]cnc12	none
Cc1cc(C)n(-c2ccc(C(=O)OCC(=O)c3ccc(Br)s3)cc2)n1	BAP1 block active | BAP1 inh confirm inactive
CCC(C)C(=O)Nc1nnc(-c2cccs2)s1 (configuration not stated)	BAP1 block active | BAP1 inh confirm inactive
COc1ccc(NC(=O)c2c(NC(=O)CNCc3ccco3)sc3c2CCC3)c(OC)c1	BAP1 block active | BAP1 inh confirm inconclusive
CCCCCCn1c(-c2ccco2)nc2oc3cc(OC)ccc3c(=O)c2c1=O	BAP1 block active | BAP1 inh confirm inactive
O=C(CCSc1nnc2scc(-c3ccccc3)n12)Nc1nc(-c2ccccc2)ns1	BAP1 block active | BAP1 inh confirm inactive
O=C(CSc1nnc(-c2cc3ccccc3cc2O)n1Cc1ccco1)c1ccc(F)cc1	BAP1 block active | BAP1 inh confirm inactive
CCOC(=O)Cn1nnnc1CN(Cc1ccc(OC)cc1)Cc1cc2cc(C)ccc2[nH]c1=O	none
O=C(c1cc2ccccc2o1)c1cccs1	none
CC(=O)OC1c2c(ccc3ccc(=O)oc23)OC(C)(C)C1OC(=O)CC(C)C (configuration not stated)	BAP1 block active | BAP1 inh confirm inactive
Cc1ccc2cc(CN(Cc3ccc4c(c3)OCO4)Cc3nnnn3Cc3ccco3)c(=O)[nH]c2c1C	BAP1 block active | BAP1 inh confirm inactive
CCOc1cc([N+](=O)[O-])cc(C=Nc2ccc3oc(-c4cccc(C)c4)nc3c2)c1O	none (no result: WNV NS2B-NS3 inh, Cdc25B inh, MMP-13 inhibitor, MKP-1 inh)
Cn1cnnc1SCC(=O)Nc1ccc2nc(SCc3ccccc3)sc2c1	none
O=C(CSc1nnc(-c2c[nH]c3ccccc23)o1)N1c2ccccc2CCc2ccccc21	BAP1 block active | BAP1 inh confirm inactive
CCn1c(SCC(=O)c2cc(OC)ccc2OC)nc2c1c(=O)n(C)c(=O)n2C	none
Cc1ccc(NC(=O)N2CCCC2C(=O)NCCC2=CCCCC2)cc1 (configuration not stated)	none
CCOC(=O)N1CCC(NC(=O)c2ccc3c(c2)sc2nc(-c4ccccc4)cn23)CC1	BAP1 block active, MKP-1 inh inconclusive | BAP1 inh confirm inactive
COc1ccc(CNS(=O)(=O)c2ccc(S(=O)(=O)N3CCCCC3)cc2)cc1	BAP1 block active | BAP1 inh confirm inconclusive
Cc1cc2n(n1)C(c1ccco1)Nc1ccccc1-2 (configuration not stated)	BAP1 block active | BAP1 inh confirm inactive
Cc1ccc(-n2ncc3c(=O)n(CC(=O)Nc4cccc(Cl)c4)cnc32)cc1C	BAP1 block active | BAP1 inh confirm inactive
Cc1nnc(NC(=O)c2cccc(S(=O)(=O)N3CCCCCC3)c2)s1	none (no result: WNV NS2B-NS3 inh, Cdc25B inh, MMP-13 inhibitor, MKP-1 inh)
O=C(c1cccs1)c1ccc(-c2cccs2)s1	BAP1 block active | BAP1 inh confirm inactive
CCN(CC)c1ccc(C2C3=C(CC(C)(C)CC3=O)Nc3ccc4ccccc4c32)cc1 (configuration not stated)	none (no result: WNV NS2B-NS3 inh, Cdc25B inh, MMP-13 inhibitor, MKP-1 inh)
c1ccc(-c2nnc3sc(-c4csc5c4CCCC5)nn23)cc1	BAP1 block active | BAP1 inh confirm 59
COc1ccc(Cn2nnnc2CN(Cc2cc3ccc(C)cc3[nH]c2=O)C2CCCC2)cc1	none
O=C(O)Cn1cc(C(=O)c2cccs2)c2ccccc21	BAP1 block active | BAP1 inh confirm inactive
CCc1nnc(NS(=O)(=O)c2ccc(N=Cc3cc(Br)ccc3O)cc2)s1	none (no result: WNV NS2B-NS3 inh, Cdc25B inh, MMP-13 inhibitor, MKP-1 inh)
CC(=O)Oc1cc(OC(C)=O)c2c(-c3ccc([N+](=O)[O-])cc3)cc(=O)oc2c1	none (no result: WNV NS2B-NS3 inh, Cdc25B inh, MMP-13 inhibitor, MKP-1 inh)
CCOC(=O)C1CCCN(c2ccc(NC(=O)c3snc4c(=O)[nH]cnc34)cc2)C1 (configuration not stated)	BAP1 block active | BAP1 inh confirm inactive
O=C(O)c1ccc(NC(=O)c2ccccc2)cc1	none (no result: WNV NS2B-NS3 inh, Cdc25B inh, MMP-13 inhibitor, MKP-1 inh)
CC(C)c1ccc(C(O)c2nccn2C)cc1 (configuration not stated)	none (no result: WNV NS2B-NS3 inh, Cdc25B inh, MMP-13 inhibitor, MKP-1 inh)
Cc1ccc(N2C(=O)C3C4C=CC(C5CC45)C3C2=O)c(C)c1 (configuration not stated)	none (no result: WNV NS2B-NS3 inh, Cdc25B inh, MMP-13 inhibitor, MKP-1 inh)
COc1ccccc1-c1c(C)nn2c(N3CCN(c4ccccc4OC)CC3)cc(C)nc12	BAP1 block active | BAP1 inh confirm inactive
CCOC(=O)c1[nH]c(CSc2nnc(-c3ccc(OC)cc3)o2)c(C(=O)OCC)c1C	BAP1 block active | BAP1 inh confirm inactive
Cn1c(=O)oc2cc(S(=O)(=O)N3CCOCC3)ccc21	none
CC1=C(C(=O)OCC(C)C)C(c2cccc(Oc3ccccc3)c2)NC(=O)N1 (configuration not stated)	none (no result: WNV NS2B-NS3 inh, Cdc25B inh, MMP-13 inhibitor, MKP-1 inh)
O=C(CSc1nc2c(c(=O)n1-c1ccc(Cl)cc1)SCC2)Nc1ccc2c(c1)OCCO2	BAP1 block active | BAP1 inh confirm 49
CCc1nc(SCC(=O)Nc2ccc3c(c2)OCCO3)c2oc3ccccc3c2n1	BAP1 block active | BAP1 inh confirm inconclusive
Cc1ccc(NC(=O)N2CCC(C(=O)NCCC3=CCCCC3)CC2)cc1	BAP1 block active | BAP1 inh confirm inactive
O=c1[nH]cnc2c1oc1ccccc12	none
O=c1c(-c2ccc3c(c2)OCCCO3)coc2cc(O)ccc12	none (no result: WNV NS2B-NS3 inh, Cdc25B inh, MMP-13 inhibitor, MKP-1 inh)
Cc1occc1-c1nnc(SCC(=O)c2ccc(F)cc2)n1Cc1ccco1	none
COc1ccccc1-c1c(C)nn2c(N3CCCCCC3)cc(C)nc12	none
Cc1ccc(-c2nc3cccnc3o2)cc1NC(=O)COc1ccc(Cl)cc1C	BAP1 block active | BAP1 inh confirm inactive
COc1ccc(OC)c(NC(=O)c2c(NC(=O)CNCc3ccco3)sc3c2CCC3)c1	none
CC1Cc2ccccc2N1C(=O)c1cc2c(=O)n3ccccc3nc2n1C (configuration not stated)	BAP1 block active | BAP1 inh confirm inactive
CCCCNC(=O)c1cc2c(-c3ccc(Cl)cc3)nn(C)c2s1	BAP1 block active | BAP1 inh confirm inactive

Bioassay records: PubChem, several laboratories
